Laboratory results taken from ChEMBL document CHEMBL3988442, “University of Dundee, Small-Polar-MMV Screening Library” (2021).
Hit rate of the full screen: of about 48,000 compounds, about 13,000 (27%) showed an effect of 50% or more. The list shows a part of the results.

test system: Wolbachia pipientis; assay: Anti-Wolbachia Cell-Based Screen; type: functional; parameters: scale not given: in the data most compounds retested in dose-response had high values; settings: 5 µM

| SMILES | Percent Effect [%] |
| --- | --- |
| COc1ccc(C[C@@H]2CC[C@H](CN(C)C3CCN(C)CC3)O2)cc1 | 15.35 |
| CCc1nc(CC(=O)Nc2cnn(CC3CCCO3)c2)cs1 (stereo unspecified) | -8.649 |
| CC(=O)c1cccc(OCCCC(=O)N(C)CC(N)=O)c1 | -6.7 |
| Cc1cccc(CO[C@@H]2CC[C@H]3[C@H]2OCCN3Cc2cc(C)on2)n1.O=C(O)C(F)(F)F.O=C(O)C(F)(F)F | -3.201 |
| COCCS(=O)(=O)NCc1ccc(N(C)C)c(C)c1 | 78.12 |
| CCCN(CCC)CCNc1c(-c2ccccc2)c(=O)c1=O | 97.32 |
| CCc1noc(C)c1C(=O)Nc1cnn(CC(=O)NC2CCCC2)c1 | 1.161 |
| CC(NC(=O)Cn1cccnc1=O)c1ccc(OC(F)(F)F)cc1 (stereo unspecified) | 5.256 |
| CCCS(=O)(=O)NCCc1ncc(C)s1 | 113.4 |
| COc1cccc(CNC(=O)CCNS(=O)(=O)c2ccc(C)cc2)c1 | 91.68 |
| CCN1C[C@H]2C3(CCN(S(=O)(=O)CC)CC3)CC[C@@]2(C(=O)N(C)C)C1.O=C(O)C(F)(F)F | -7.289 |
| COCC1Cn2nnc(-c3cnn(C)c3)c2CN1Cc1ccc(C)s1.O=C(O)C(F)(F)F (stereo unspecified) | -9.357 |
| CC(C)COC1CCN(C(=O)c2ccc(C(F)(F)F)[nH]c2=O)CC1 | 17.18 |
| O=C(c1ccco1)N1CCOCC2(C1)CN(c1ccccc1)C(=O)CO2 (stereo unspecified) | -13.67 |
| O=C(O)C(F)(F)F.c1ncn(Cc2cn3c(n2)CN(CC2CCCCC2)CC3)n1 | -9.983 |
| Cn1c(=O)c2cc(C(=O)NCCOc3ccccc3)ccc2n(C)c1=O | 103.9 |
| CC(C)c1nn(C)c(N(C)C)c1CNCCC(=O)N(C)C.Cl | -2.081 |
| Cn1cc(C(=O)NCC2CCN(C(=O)NC3CCCCC3)CC2)cn1 | 90.75 |
| Cc1ccccc1CCC1CCCN(Cc2c(C)[nH]c(=O)[nH]c2=O)C1 (stereo unspecified) | 11.3 |
| CCN1CCN(C2CCN(Cc3nc(-c4ccoc4)no3)CC2)C1=O | -10.87 |
| CCC1CN(C(=O)c2ncccc2O)CCC(=O)N1Cc1ccccc1 (stereo unspecified) | -8.07 |
| CC[C@H]1CN(C(=O)c2cccnc2)CC[C@H]1CC(=O)NCCOC | -6.846 |

| SMILES | Percent Effect [%] |
| --- | --- |
| FC(F)(F)c1ccccc1CN1CCOC[C@H](Oc2cccnc2)C1 | -13.87 |
| Cc1noc(C)c1C(=O)N(Cc1ccsc1)CC1CCCO1 (stereo unspecified) | -86.84 |
| COCC1(CNC(=O)[C@@]23CNC[C@@H]2CN(C2CCCC2)C3)CC1 | -67.22 |
| CSCc1ccc(N2CCC(C(O)CC(C)C)CC2)nc1 (stereo unspecified) | -3.23 |
| O=C(O)C(c1ccc2c(c1)OCO2)N1CCC(C(=O)N2CCCC2)CC1 (stereo unspecified) | 0.296 |
| CC(C)=CCN1C[C@@H](C(=O)O)C[C@H](C(=O)Nc2ccc(C)nc2)C1 | 93.94 |
| COc1cccc(C(CO)NC(=O)Cc2ccc(F)c(Br)c2)c1 (stereo unspecified) | 1.843 |
| CCn1cnnc1CNC(=O)c1cc(Cl)ccc1O | 6.278 |
| CC(C)(C)Oc1ccccc1CNC(=O)C1CCCOC1 (stereo unspecified) | -47.48 |
| CCCn1nc(C(=O)N(C)Cc2cnn(C)c2)ccc1=O | 125 |
| CC(C(=O)NCc1ccc(N2CCCC2)nc1)n1cncn1 (stereo unspecified) | 95.49 |
| Cc1cc(C[C@@H]2CCC[C@H]2NCc2cc(C)c(O)c(C)c2)on1.O=C(O)CC(O)(CC(=O)O)C(=O)O | -7.471 |
| O=C(NCCc1nc(-c2cccnc2)no1)c1ccc(C2CCCO2)s1 (stereo unspecified) | 9.289 |
| CNC(=O)CCc1cc(C)nc(C2CCN(CC(=O)N(C)C)CC2)c1 | 129.2 |
| CCSCCC(C)NC(=O)Nc1cccn(C)c1=O (stereo unspecified) | -9.489 |
| COc1ccc(NC(=O)N2CCCC2c2ccncc2)cn1 (stereo unspecified) | -8.379 |
| CNC(=O)C1CCN(Cc2nc(-c3ccc(SC)cc3)oc2C)C1 (stereo unspecified) | 1.342 |
| COc1ccc(OCc2nc(C(=O)N3CCCNC(=O)C3)co2)cc1 | -7.469 |
| O=S(=O)(NCc1cccnc1OC1CCCC1)N1CCCCC1 | 6.628 |
| CCSc1ccc(NC(=O)NC(C)c2c(C)noc2C)cn1 (stereo unspecified) | -11.22 |
| CCN(C)CCNC(=O)Cc1nc(-c2ccco2)oc1C | -18.21 |
| Cn1cc(CN2CCC(F)(F)C3(CCN(c4ccccn4)C3)C2)cn1.O=C(O)C(F)(F)F.O=C(O)C(F)(F)F (stereo unspecified) | 97.58 |

| SMILES | Percent Effect [%] |
| --- | --- |
| Cc1cccc(N2CC[C@@H]3[C@@H](CO[C@H]3CNS(C)(=O)=O)C2)n1 | -14.44 |
| COc1cccc(CC(=O)N2CCN(c3cccc(C)c3)C(C)C2)c1 (stereo unspecified) | 0.04468 |
| O=C(c1ccc2c(c1)CCCC2)N1CCOCC1c1ncon1 (stereo unspecified) | 4.25 |
| Cc1cnn(Cc2ccc(NC(=O)N[C@@H]3C=C[C@H](CO)C3)cc2)c1 | -14.53 |
| CN(Cc1c(F)cccc1Cl)C(=O)CN(C)C1CCc2ccccc21 (stereo unspecified) | -6.423 |
| CC(C)N(C)S(=O)(=O)N1CCCC1C(=O)N1CCSCC1 (stereo unspecified) | -16.03 |
| O=C(COc1coc(CN2CCCCC2)cc1=O)Nc1ccc(Cl)cc1 | -2.562 |
| CC(=O)NCCC(=O)NCC1(c2c(F)cccc2F)CCCC1 | 8.916 |
| CS(=O)(=O)NC[C@@H]1OC[C@H]2CN(C(=O)c3ccccn3)CC[C@H]21.O=C(O)C(F)(F)F | -10.63 |
| Cc1nnc([C@H]2C[C@H]3OCC[C@H]3N(S(=O)(=O)C3CC3)C2)o1 | 7.121 |
| Cc1nc(CNC(C(=O)N2CCOCC2)c2ccccc2)cs1 (stereo unspecified) | -4.254 |
| CN(C)[C@H]1COC[C@@H]2CN(Cc3ccc4c(c3)OCO4)C[C@@H]21.O=C(O)C(F)(F)F.O=C(O)C(F)(F)F | -0.2221 |
| O=C(CCNS(=O)(=O)c1ccc2c(c1)CCCC2)NCc1ccoc1 | 1.514 |
| Cc1csc(CNC(=O)N(C)Cc2ccc3c(c2)OCCO3)n1 | -8.149 |
| Cc1cc(CN2CCN(c3ccc4nncn4n3)C(C)C2)no1 (stereo unspecified) | 0.8559 |
| CC(C)n1cc2cc(NC(=O)Cn3cnnn3)ccc2n1 | 0.8884 |
| Cc1ccc(OCc2cccc(C(=O)N(C)C(C)CC#N)c2)cn1 (stereo unspecified) | -5.236 |
| CCc1c(C)nn(CC(=O)NC(C(=O)O)c2c(C)n[nH]c2C)c1C (stereo unspecified) | 1.191 |
| CC(=O)N1CCC(Oc2cccc(C#N)c2)CC1 | -7.429 |
| Cc1noc(C)c1C(=O)NCC1CCCCN1Cc1ccccc1 (stereo unspecified) | 1.84 |
| Cc1ccc(-n2cc(C(=O)N3CCn4c(C)nnc4C3)nn2)cc1 | 111.3 |
| Cc1cc(C(=O)N2CCc3[nH]nc(-c4ccc5c(c4)OCO5)c3C2)no1 | -8.548 |

| SMILES | Percent Effect [%] |
| --- | --- |
| Cc1nn(C)cc1CCC(=O)N1CCCC(n2cncn2)C1 (stereo unspecified) | -0.08809 |
| OC(CN(Cc1ccccc1)Cc1cccnc1)c1cccs1 (stereo unspecified) | -7.082 |
| CCC(NC(=O)NC1CCN(S(C)(=O)=O)CC1)c1cccs1 (stereo unspecified) | 5.409 |
| COCC(=O)Nc1cnc(N2CCOCC2)nc1 | -9.684 |
| CC1c2ncc(CNC(=O)C3CC3)n2CCN1Cc1ccccn1.O=C(O)C(F)(F)F.O=C(O)C(F)(F)F (stereo unspecified) | 93.52 |
| CC(C)CCCNC(=O)Nc1ccc(Cl)c(C(N)=O)c1 | 118.7 |
| CN(C)CCNC(=O)c1nc2c(o1)CN(C(=O)c1cccnc1)C2.O=C(O)C(F)(F)F.O=C(O)C(F)(F)F | -13.48 |
| O=C1[C@H]2CN(c3ncc(F)cn3)C[C@H]2CN1CC1CC1 | 15.28 |
| Fc1ccccc1CC1CCN(Cc2cscn2)CC1 | 12.39 |
| CS(=O)(=O)N1C[C@@H]2CCN(C(=O)c3cscn3)[C@@H]2C1 | 118.3 |
| CC(C)CN1CCCn2nc(CNC(=O)CCCc3cn[nH]c3)cc2C1 | -2.664 |
| O=C1CC(NS(=O)(=O)N2CCOCC2)CN1Cc1ccc(F)cc1 (stereo unspecified) | -0.715 |
| CC(C(=O)N1CCCN(c2ccccc2C#N)CC1)n1cccn1 (stereo unspecified) | 129.1 |
| Cc1nc(C(=O)N2CCC(c3cc(CCO)n(C)n3)C2)co1 (stereo unspecified) | 113 |
| Cc1cnn(C2CCCN(C(=O)c3ccc(-n4ccnc4)cc3)C2)c1 (stereo unspecified) | 97.92 |
| COCCN(C)C(=O)Nc1ccn(-c2cccc(C(F)(F)F)c2)n1 | -15.63 |
| Cc1ccc(CN(C)c2nccc(-c3cn(C)nc3C)n2)o1 | -5.707 |
| O=C1CCCN1Cc1nnc2n1CCCN(C(=O)c1ccc[nH]1)C2 | 114.8 |
| CCCN1CCN(C(=O)c2cnccn2)[C@H]2CS(=O)(=O)C[C@H]21 | -1.357 |
| Cc1cc(-n2nc(C)nc2-c2cn(CCN)nn2)ccn1 | -45.52 |
| Cc1ccc(C)c(-n2ncc(NC(=O)NC3(C)CCOC3)c2C)c1 (stereo unspecified) | 6.274 |
| c1ccc(Cc2noc(CN3CCCC3Cn3cccn3)n2)cc1 (stereo unspecified) | 101.6 |

| SMILES | Percent Effect [%] |
| --- | --- |
| Cc1cccc(CN(Cc2ccccc2)Cc2nccs2)n1 | -3.089 |
| CC(C)(C)c1ncc(C(=O)NCCNC(=O)c2ccc(O)cc2)s1 | 102.8 |
| Cc1noc([C@@H]2C[C@H]3OCC[C@H]3N(S(=O)(=O)c3ccccc3)C2)n1 | 116 |
| CCc1nc2n(n1)CC(NCc1cnc(-c3ccccc3)nc1)CC2 (stereo unspecified) | 109.3 |
| O=C(c1ccc2cccc(F)c2n1)N1CCN(CCn2cncn2)CC1 | -17.81 |
| CCN1CCCC(c2c(-c3ccccc3)ncn2CCCO)C1 (stereo unspecified) | -4.818 |
| COc1cccc(CC2(C(=O)O)CCN(c3ccc(Cl)cn3)CC2)c1 | -33.64 |
| Cc1cc(C2CCCN(C(=O)c3ccc(C)[nH]c3=O)C2)n[nH]1 (stereo unspecified) | 8.066 |
| O=C(O)C(F)(F)F.O=C(O)C(F)(F)F.c1cncc(COCc2nnc3n2CCN(Cc2ccoc2)C3)c1 | 7.608 |
| CCc1n[nH]c(C2CN(Cc3csc(C4CCCC4)n3)CCO2)n1 (stereo unspecified) | 5.778 |
| O=c1[nH]c(C2CCOC2)nc2ccc(Cl)cc12 (stereo unspecified) | -0.06581 |
| CC(c1ccc(F)c(F)c1)N1CCN(Cc2nccn2C)CC1 (stereo unspecified) | -0.152 |
| CNc1oc(-c2ccc(S(=O)(=O)N(C)C)o2)nc1C#N | 100.4 |
| N#CC1(C(=O)N2C[C@H]3CC[C@@H]2CN(Cc2ccncc2)C3)CCOCC1 | -3.393 |
| O=C(O)C(F)(F)F.O=C(O)C(F)(F)F.c1cncc(C2COC3(CCN(Cc4nccs4)CC3)C2)c1 (stereo unspecified) | 106.4 |
| CN(Cc1nnc2n1CCC2)C(=O)c1ccc(=O)n(C)n1 | -6.286 |
| COc1ccccc1N1CCN(C(=O)CCn2ccc(C)n2)CC1(C)C | -8.619 |
| O=C(c1ccsc1)N1CCC(Nc2cccnn2)CC1 | 95.56 |
